We go through 14 molecules from PubChem BioAssay (NCATS).

Values joined by “and” are separate entries in the source; they are usually repeats but may differ in a detail not shown here. Equal entries are not always repeated. Records with an inconclusive call do not appear. Active and inactive are the calls of the source. Unless noted, the call rests on the fitted dose curve.

Test [1] is described as follows: qHTS for Inhibitors of the Functional Ribonucleoprotein Complex (vRNP) of Lassa (LASV) Arenavirus: Viability assay - alamar blue signal for LASV Primary Screen (AID 1347083; calls by dose curve; tested in HEK293 reporter line; further: nearly all actives have a fitted effect of over 80% in size; further: potency means the concentration at half of the fitted maximal effect). (In qHTS, concentration-response curves come from the screen itself.)
Test [2] can be described thus: qHTS for Inhibitors of the Functional Ribonucleoprotein Complex (vRNP) of Lymphocytic Choriomeningitis Arenaviruses (LCMV): Viability assay - alamar blue signal for LCMV Primary Screen (AID 1347085; calls by dose curve; tested in HEK293 reporter line; further: nearly all actives have a fitted effect of over 80% in size; further: potency means the concentration at half of the fitted maximal effect).
Test [3] can be described thus: Primary qHTS for inhibitors of SARS-S pseudo-typed particle cell entry (AID 1479145). Further: nearly all actives have a fitted effect of over 45% in size.
Test [4] is described as follows: Primary qHTS for Huh7 cytotoxicity: counterscreen for inhibitors of MERS-S pseudotyped particle cell entry (AID 1479147). Further: on the % scale 0 is the no-effect control and ±100 the full control effect. To be noted: outcome: dose series up to 57.1 µM unless noted.
Test [5] is described as follows: Primary qHTS for inhibitors of MERS-S pseudo-typed particle cell entry (AID 1479149). Further: nearly all actives have a fitted effect of over 60% in size.
The nature of test [6]: Primary qHTS for Vero E6 cytotoxicity: counterscreen for inhibitors of SARS-S pseudo-typed particle cell entry (AID 1479150). Further: on the % scale 0 is the no-effect control and ±100 the full control effect. To be noted: outcome: dose series up to 57.1 µM unless noted.
Test [7] can be described thus: Primary qHTS to identify inhibitors of SARS-CoV-2 cell entry (AID 1645846). Further: nearly all actives have a fitted effect of over 45% in size. Further: potency means the concentration at half of the fitted maximal effect. To be noted: activity change, negative = inhibition: at 57.1 µM (top of the series) unless noted. A digest of the protocol: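 Luminescence readout (Bright-Glo luciferase) 48 h after pseudoparticle addition. HEK293-ACE2 cells, 1500/well; compound pre-incubation 1 h; Normalized to spike PP and bald PP.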

The nature of test [8]: Inducers of the Endoplasmic Reticulum Stress Response (ERSR) in human glioma: Validation (AID 504836; active means well fitted curve in the direction sought with a large enough effect; an effect the other way counts as inactive or inconclusive; further: 0% is about no effect). A digest of the protocol: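 Stably transfected U87-MG glioma cells carrying a GRP78-based luciferase sensor; 16 h compound incubation. Luminescence end-point read 10 min after Bright-Glo addition at room temperature.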
Test [9] can be described thus: Cytotoxicity counterscreen for inhibitors of SARS-CoV-2 cell entry (AID 1645845). Further: nearly all actives have a fitted effect of over 50% in size. Further: potency means the concentration at half of the fitted maximal effect. On activity change, negative = cytotoxicity: on the % scale 0 is the no-effect control and ±100 the full control effect. A digest of the protocol:
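Counterscreen run in the same HEK293-ACE2 line as the pseudotyped-particle entry assay, without particles. Viability after 48 h at 37 C was read as ATP luminescence, scaled between cell-containing and cell-free wells.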

Test [10] deals with Peroxisome proliferator-activated receptor delta (Homo sapiens) (UniProt Q03181). The test can be described thus: qHTS assay for small molecule agonists of peroxisome proliferator-activated receptor delta signaling (AID 588534).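 Further: 0% = DMSO basal wells and 100% = positive control agonist at 10 µM.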 A digest of the protocol:
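Agonist-mode beta-lactamase reporter readout (CCF4 dye, 2 h at RT) after 18 h at 37 °C exposure to a titration; Hill-equation fitting gave EC50 and maximal response.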

A short description of test [11]: Validation screen for inhibitors of Lassa infection (AID 463096). Further: on the % scale 0 is the no-effect control and ±100 the full control effect.
Test [12] can be described thus: Quantitative high throughput screen for delayed death inhibitors of the malarial parasite plastid, 96 hour incubation (AID 488745; active means well fitted curve in the direction sought with a large enough effect; an effect the other way counts as inactive or inconclusive; further: on the % scale 0 is the no-effect control and ±100 the full control effect; nearly all actives have a fitted effect of over 70% in size). A digest of the protocol:
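Decreased firefly luciferase luminescence indicates inhibited growth of reporter-integrated P. falciparum after two generations (96 h, 37 C, 5% CO2). Infected erythrocytes at 0.1% parasitemia, 2% hematocrit, in Albumax-supplemented RPMI 1640.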

Test [13] is described as follows: Quantitative high throughput screen for delayed death inhibitors of the malarial parasite plastid, 48 hour incubation (AID 488752; active means well fitted curve in the direction sought with a large enough effect; an effect the other way counts as inactive or inconclusive; further: on the % scale 0 is the no-effect control and ±100 the full control effect; nearly all actives have a fitted effect of over 65% in size). A digest of the protocol:
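One-generation (48 h) growth assay: a decrease in luciferase signal from an integrated reporter in P. falciparum-infected red cells (0.1% parasitemia, 2% hematocrit) after compound exposure at 37 C indicates parasite inhibition.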

The target in test [14] is Bile acid receptor (Homo sapiens) (UniProt Q96RI1). The test can be described thus: qHTS assay for small molecule agonists of farnesoid X receptor signaling (AID 588527).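 Further: 0% = vehicle basal and 100% = reference agonist.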 To be noted: HEK293T FXR-UAS-bla, beta-lactamase ratio, 16 h; activation: stronger effect = higher value. A digest of the protocol:
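Agonist-mode beta-lactamase reporter in GeneBLAzer FXR-UAS-bla HEK293T cells, titration up to 92 uM, 16 h exposure at 37 C, CCF4 fluorescence. Response scaled to DMSO (0%) and 100 uM chenodeoxycholic acid (100%), then Hill-fitted for EC50 and efficacy.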

A short description of test [15]: qHTS profiling of the MIPE4 collection as inhibitors of Plasmodium falciparum (3D7) proliferation (AID 743344; call rule not given here;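 further: scaled between DMSO vehicle wells and 0.29 µM artemisinin as full inhibition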). To be noted: P. falciparum 3D7 in erythrocytes, SYBR Green DNA fluorescence, 72 h; at 28.5 µM (top of the series) unless noted. A digest of the protocol: (§1)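 Parasite DNA was quantified by SYBR Green I fluorescence (ex 485, em 535 nm) after overnight lysis in saponin/Triton buffer at room temperature. Cultures at 0.3% parasitemia and 2.5% hematocrit were first exposed to compound for 72 h at 37 C; signals were normalised to artemisinin (0.29 uM) and vehicle wells.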

Test [16] is described as follows: qHTS profiling of the MIPE4 collection as inhibitors of Plasmodium falciparum (DD2) proliferation (AID 743345; call rule not given here). To be noted: P. falciparum Dd2 in erythrocytes, SYBR Green DNA, 72 h; at 28.5 µM (top of the series) unless noted. A digest of the protocol:
as §1

The nature of test [17]: qHTS profiling of the MIPE4 collection as inhibitors of Plasmodium falciparum (DD2) proliferation (Rep 2) (AID 743346; call rule not given here). To be noted: P. falciparum Dd2 in erythrocytes, SYBR Green DNA, 72 h; at 28.5 µM (top of the series) unless noted. A digest of the protocol:
as §1

Test [18] in a line: qHTS profiling of the MIPE4 collection as inhibitors of Plasmodium falciparum (HB3) proliferation (AID 743347; call rule not given here;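 further: plate controls were DMSO vehicle wells for no effect and artemisinin wells for full effect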). To be noted: P. falciparum HB3 in erythrocytes, SYBR Green DNA, 72 h; at 28.5 µM (top of the series) unless noted. A digest of the protocol:
as §1

Sequence of Peroxisome proliferator-activated receptor delta (Homo sapiens) (Q03181 whole entry, looked up): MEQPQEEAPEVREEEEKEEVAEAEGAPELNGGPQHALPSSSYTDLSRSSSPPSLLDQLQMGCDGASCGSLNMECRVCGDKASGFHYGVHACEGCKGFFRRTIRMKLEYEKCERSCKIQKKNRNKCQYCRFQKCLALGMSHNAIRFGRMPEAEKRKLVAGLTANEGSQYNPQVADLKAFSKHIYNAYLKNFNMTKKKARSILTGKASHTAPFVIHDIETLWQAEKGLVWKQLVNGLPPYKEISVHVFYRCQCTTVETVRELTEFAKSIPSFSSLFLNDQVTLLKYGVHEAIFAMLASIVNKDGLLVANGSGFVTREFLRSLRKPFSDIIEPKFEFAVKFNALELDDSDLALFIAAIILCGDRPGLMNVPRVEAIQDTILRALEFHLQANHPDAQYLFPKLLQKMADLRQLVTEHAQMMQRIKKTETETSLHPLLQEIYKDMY
Sequence of Bile acid receptor (Homo sapiens) (Q96RI1 whole entry, looked up): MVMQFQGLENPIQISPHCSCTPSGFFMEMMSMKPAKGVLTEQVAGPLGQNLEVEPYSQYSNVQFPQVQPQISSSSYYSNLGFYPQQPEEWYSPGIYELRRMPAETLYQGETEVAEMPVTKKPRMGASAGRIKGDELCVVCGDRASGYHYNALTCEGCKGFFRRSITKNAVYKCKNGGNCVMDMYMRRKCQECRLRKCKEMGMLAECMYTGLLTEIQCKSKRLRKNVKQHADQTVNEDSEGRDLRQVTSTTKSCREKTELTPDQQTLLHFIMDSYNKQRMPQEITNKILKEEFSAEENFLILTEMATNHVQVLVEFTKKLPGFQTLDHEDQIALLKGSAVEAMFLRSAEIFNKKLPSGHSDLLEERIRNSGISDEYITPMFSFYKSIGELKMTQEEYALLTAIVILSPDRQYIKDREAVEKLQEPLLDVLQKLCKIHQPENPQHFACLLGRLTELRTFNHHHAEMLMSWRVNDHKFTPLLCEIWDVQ

With `CC(C(=O)O)c1ccc(C(=O)c2cccs2)cc1` (centres undefined), the Potency entry in [1], in test [2], in test [3], in test [5] and in [7] was “inactive” in each case. Also, the result in test [4] and in [6] was inactive.
With `Nc1nc(N)c(N=O)c(OCC2CCCCC2)n1`, in test [8], the outcome was inactive. Besides, the Potency in test [1] was 15.3 µM (active); in [2], 21.7 µM (active). The Potency entry in test [9] is “inactive”. Further, the activity change, negative = inhibition in test [7] was -7.15%.
As to `CC(C=CC1=C(C)CCCC1(C)C)=CC=CC(C)=CC(=O)Nc1ccc(O)cc1`, the Potency result in [10] was “inactive”. In addition, the Potency in [1] and in test [2] was 44.4 µM (active) in each case.
For the molecule `O=C(CC12CC3CC(CC(C3)C1)C2)Nc1cccc2nc(NCCNCCO)ccc12`, the Potency in test [1] is 21.7 µM (active); in [2], 24.3 µM (active). In addition, the Potency entry in test [9] was “inactive”.
On to `CN(C)Cc1c(C(=O)NCCOc2ccc(C(=O)NO)cc2)oc2ccccc12`, for which the values for the Potency in [1] and in test [2] were 2.43 µM (active) and 1.37 µM (active), respectively. For the same molecule, the Potency entry in test [7] is “inactive”.
`Cc1ncc(-c2ccnc(Nc3ccc(S(C)(=O)=O)cc3)n2)n1C(C)C`: the Potency in test [1] is 6.85 µM (active); in [2], 13.7 µM (active). For the same molecule, the activity change, negative = inhibition in test [7] was -96.5%.
As to `CNC(=O)c1ccccc1Nc1nc(Nc2ccc(N3CCOCC3)cc2OC)ncc1Cl`, the results for the Potency in test [1] and in test [2] were 4.85 µM (active) and 2.73 µM (active), respectively. Further, the Potency entry in test [9] was “inactive”.
`CC(C)NCC(O)COc1cccc2ccccc12` (centres undefined): the Potency result in test [11], in test [12], in [13], in test [10], in test [1] and in [2] was “inactive” in each case. For the same molecule, the activation in [14] is 0.153% (inactive) and 4.79% (inactive).
Molecule `NC(=O)c1ncn([C@@H]2O[C@H](CO)[C@@H](O)[C@@H]2O)n1` showed a parasite growth, % of DMSO control in test [15] of 91.7%. In test [16], this molecule registered a parasite growth remaining, % of DMSO control (lower = more inhibition) of 90.2%. The same molecule returned a parasite growth, % of control (lower = inhibition) in [17] of 53.8%. In test [18], the growth, % of control came to 53.5%. The Potency entry in test [1] and in test [2] was “inactive” in each case.
Take `CN(C)c1ccc(C(=O)NCCCCCCC(=O)NO)cc1`: the Potency was 4.85 µM (active) in test [1] and 1.53 µM (active) in [2]. Besides, in [7], the Potency entry is “inactive”.
In the case of `Cc1cc(C(C)Nc2ccccc2)c2nc(N3CCOCC3)cc(=O)n2c1` (centres undefined), the Potency was 1.93 µM (active) in test [1] and 0.544 µM (active) in test [2]. Besides, in test [9], the Potency entry was “inactive”.
Regarding `CN(C)CCN1C(=O)c2cccc3cc(N)cc(c23)C1=O`, the Potency in [1] is 7.69 µM (active); in test [2], 6.85 µM (active); in test [7], 7.08 µM (active).
For the molecule `Cc1cnc(Nc2ccc(CN3CCOCC3)cc2)nc1Nc1cccc(S(=O)(=O)NC(C)(C)C)c1`, the values for the Potency in test [1] and in [9] were 4.32 µM (active) and 12.6 µM (active), respectively.
As to `Cn1cc(C2=C(c3c4n(c5ccccc35)CCC(CN)C4)C(=O)NC2=O)c2ccccc21` (centres undefined), the Potency in test [1] was 17.2 µM (active). Also, the activity change, negative = cytotoxicity in test [9] is -8.45% [at 11.3 µM] (inactive). In test [7], the activity change, negative = inhibition was -9.15% [at 11.3 µM].
